# The supplement of paper PMC10849652
# Of roughly 8,800 targets only a part is listed; those with a hit were picked by preference. About 0.5% of all pairs of compound and target were hits. A number with no mark means an inactive call.
# How the values were obtained:
# Assay in all cases: log2 fold change, soluble protein after heating vs DMSO (PISA); higher = thermal stabilisation; K562 lysate, 10 uM; active = over 0.2 and 3.5 SD of the protein, either way, in both replicates (recomputed)
# erlotinib = compound: C#Cc1cccc(Nc2ncnc3cc(OCCOC)c(OCCOC)cc23)c1 [erlotinib]
# Summary of the method: (§1)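 Quantification was by TMTpro 16plex LC-MS/MS with equalised channel sums, applied to the supernatant after 21,000xg for 90 min. Samples were crude K562 extract at 1 mg/mL protein in PBS pH 7.4 with 1 mM MgCl2, treated with 10 μM compound for 30 min, heated for 3 min across 48°C-58°C, pooled and brought to 0.5% NP-40 at 4°C. Values are log-two fold changes in thermal stability relative to solvent controls, from duplicates.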
# [1] = compound: C/C(=N\NC(=O)C1=CC(=CC=C1)S(=O)(=O)N2CCOCC2)/C3=C(C=CC(=C3)Cl)O
# Summary of the method: as §1
# [2] = compound: C1=CC(=CC=C1C2=NC3=C(N2)C=C(C=C3)C(=O)N)OC4=CC=C(C=C4)Cl
# Summary of the method: as §1
# [3] = compound: C1=CC2=C(C=CC(=C2)/C=C\3/C(=O)NC(=NCC4=CC=CS4)S3)N=C1
# Summary of the method: as §1
# [4] = compound: C1=CC2=NC=CN=C2C=C1/C=C/3\C(=O)NC(=O)S3
# Summary of the method: as §1
# [5] = compound: C1=CC=C(C=C1)C2=NC(=C(N2)C3=CC=NC=C3)C4=CC(=C(C=C4)Cl)O
# Summary of the method: as §1
# [6] = compound: C1=CC=C2C(=C1)C3=NNC4=CC=CC(=C43)C2=O
# Summary of the method: as §1
# [7] = compound: C1CCN(C1)C(=O)NC2=CC=CC(=C2)NC3=NC=C(C(=N3)NCCC4=CN=CN4)Br
# Summary of the method: as §1
# [8] = compound: C1CN(CCC1(CC2=CC=C(C=C2)Cl)N)C3=NC=NC4=C3C=CN4
# Summary of the method: as §1
# IRAK-1-4 Inhibitor I = compound: C1COCCN1CCN2C3=CC=CC=C3N=C2NC(=O)C4=CC(=CC=C4)[N+](=O)[O-] [IRAK-1-4 Inhibitor I]
# Summary of the method: as §1
# Chain of UniProt Q9BVP2 (Q9BVP2 whole entry, looked up): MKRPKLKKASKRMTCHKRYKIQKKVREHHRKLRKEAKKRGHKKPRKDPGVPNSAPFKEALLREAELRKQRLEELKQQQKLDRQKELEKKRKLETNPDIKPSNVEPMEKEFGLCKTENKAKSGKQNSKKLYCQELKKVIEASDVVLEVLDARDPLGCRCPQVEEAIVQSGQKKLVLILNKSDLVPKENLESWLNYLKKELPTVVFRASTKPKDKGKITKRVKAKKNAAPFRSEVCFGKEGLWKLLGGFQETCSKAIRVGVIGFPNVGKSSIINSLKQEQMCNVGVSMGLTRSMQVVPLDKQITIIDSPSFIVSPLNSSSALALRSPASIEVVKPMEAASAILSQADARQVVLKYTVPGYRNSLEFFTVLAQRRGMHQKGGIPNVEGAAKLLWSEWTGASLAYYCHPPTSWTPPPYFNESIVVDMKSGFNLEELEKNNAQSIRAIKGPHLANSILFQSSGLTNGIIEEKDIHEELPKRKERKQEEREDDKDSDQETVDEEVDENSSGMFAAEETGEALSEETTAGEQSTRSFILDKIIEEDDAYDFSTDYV
# Chain of UniProt P49915 (P49915 whole entry, looked up): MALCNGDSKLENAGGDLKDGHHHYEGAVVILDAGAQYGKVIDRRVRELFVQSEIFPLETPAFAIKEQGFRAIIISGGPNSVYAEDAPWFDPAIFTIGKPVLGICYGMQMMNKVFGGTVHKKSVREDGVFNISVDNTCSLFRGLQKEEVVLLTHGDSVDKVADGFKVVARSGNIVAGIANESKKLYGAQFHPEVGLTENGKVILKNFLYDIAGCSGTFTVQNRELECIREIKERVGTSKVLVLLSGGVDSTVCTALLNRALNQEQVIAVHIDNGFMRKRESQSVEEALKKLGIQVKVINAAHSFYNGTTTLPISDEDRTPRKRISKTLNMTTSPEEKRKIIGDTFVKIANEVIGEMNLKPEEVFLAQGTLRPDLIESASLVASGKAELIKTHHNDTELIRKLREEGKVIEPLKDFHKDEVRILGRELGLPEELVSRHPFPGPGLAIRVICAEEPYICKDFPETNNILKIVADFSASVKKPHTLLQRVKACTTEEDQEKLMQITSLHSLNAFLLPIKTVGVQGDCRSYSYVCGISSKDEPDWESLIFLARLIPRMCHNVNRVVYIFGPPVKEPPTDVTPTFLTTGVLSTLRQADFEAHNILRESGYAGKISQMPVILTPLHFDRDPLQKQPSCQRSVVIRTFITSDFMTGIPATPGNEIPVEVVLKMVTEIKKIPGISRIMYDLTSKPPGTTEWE
# Chain of UniProt Q68E01 (Q68E01 whole entry, looked up): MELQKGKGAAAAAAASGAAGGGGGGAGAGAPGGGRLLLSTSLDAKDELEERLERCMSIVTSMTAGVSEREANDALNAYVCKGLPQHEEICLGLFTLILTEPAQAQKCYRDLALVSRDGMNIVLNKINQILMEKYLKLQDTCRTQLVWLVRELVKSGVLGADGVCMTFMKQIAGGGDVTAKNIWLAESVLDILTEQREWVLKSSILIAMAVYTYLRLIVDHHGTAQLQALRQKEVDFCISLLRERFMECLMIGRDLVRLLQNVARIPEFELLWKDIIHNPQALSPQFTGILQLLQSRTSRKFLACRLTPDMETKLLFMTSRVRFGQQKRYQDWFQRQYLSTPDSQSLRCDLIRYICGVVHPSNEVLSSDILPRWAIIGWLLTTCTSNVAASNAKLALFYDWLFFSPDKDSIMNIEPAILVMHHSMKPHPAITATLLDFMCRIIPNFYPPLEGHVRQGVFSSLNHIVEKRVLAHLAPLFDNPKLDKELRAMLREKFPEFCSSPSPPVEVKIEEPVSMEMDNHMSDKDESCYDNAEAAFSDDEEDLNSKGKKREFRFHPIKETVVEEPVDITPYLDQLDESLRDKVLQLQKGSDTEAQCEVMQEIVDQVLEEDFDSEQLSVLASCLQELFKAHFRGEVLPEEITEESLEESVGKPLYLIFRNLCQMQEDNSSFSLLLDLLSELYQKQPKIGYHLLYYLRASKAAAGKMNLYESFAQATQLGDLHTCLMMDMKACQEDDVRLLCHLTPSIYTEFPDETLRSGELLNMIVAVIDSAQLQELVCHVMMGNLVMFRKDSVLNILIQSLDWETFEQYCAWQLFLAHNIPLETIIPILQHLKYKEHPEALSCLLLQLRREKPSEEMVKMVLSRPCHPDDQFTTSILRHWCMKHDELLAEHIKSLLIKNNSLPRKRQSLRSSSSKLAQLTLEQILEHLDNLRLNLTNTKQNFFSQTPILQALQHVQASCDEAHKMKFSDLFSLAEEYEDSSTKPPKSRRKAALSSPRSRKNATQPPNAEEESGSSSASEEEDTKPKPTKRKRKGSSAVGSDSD
# Chain of UniProt Q9UBN7 (Q9UBN7 whole entry, looked up): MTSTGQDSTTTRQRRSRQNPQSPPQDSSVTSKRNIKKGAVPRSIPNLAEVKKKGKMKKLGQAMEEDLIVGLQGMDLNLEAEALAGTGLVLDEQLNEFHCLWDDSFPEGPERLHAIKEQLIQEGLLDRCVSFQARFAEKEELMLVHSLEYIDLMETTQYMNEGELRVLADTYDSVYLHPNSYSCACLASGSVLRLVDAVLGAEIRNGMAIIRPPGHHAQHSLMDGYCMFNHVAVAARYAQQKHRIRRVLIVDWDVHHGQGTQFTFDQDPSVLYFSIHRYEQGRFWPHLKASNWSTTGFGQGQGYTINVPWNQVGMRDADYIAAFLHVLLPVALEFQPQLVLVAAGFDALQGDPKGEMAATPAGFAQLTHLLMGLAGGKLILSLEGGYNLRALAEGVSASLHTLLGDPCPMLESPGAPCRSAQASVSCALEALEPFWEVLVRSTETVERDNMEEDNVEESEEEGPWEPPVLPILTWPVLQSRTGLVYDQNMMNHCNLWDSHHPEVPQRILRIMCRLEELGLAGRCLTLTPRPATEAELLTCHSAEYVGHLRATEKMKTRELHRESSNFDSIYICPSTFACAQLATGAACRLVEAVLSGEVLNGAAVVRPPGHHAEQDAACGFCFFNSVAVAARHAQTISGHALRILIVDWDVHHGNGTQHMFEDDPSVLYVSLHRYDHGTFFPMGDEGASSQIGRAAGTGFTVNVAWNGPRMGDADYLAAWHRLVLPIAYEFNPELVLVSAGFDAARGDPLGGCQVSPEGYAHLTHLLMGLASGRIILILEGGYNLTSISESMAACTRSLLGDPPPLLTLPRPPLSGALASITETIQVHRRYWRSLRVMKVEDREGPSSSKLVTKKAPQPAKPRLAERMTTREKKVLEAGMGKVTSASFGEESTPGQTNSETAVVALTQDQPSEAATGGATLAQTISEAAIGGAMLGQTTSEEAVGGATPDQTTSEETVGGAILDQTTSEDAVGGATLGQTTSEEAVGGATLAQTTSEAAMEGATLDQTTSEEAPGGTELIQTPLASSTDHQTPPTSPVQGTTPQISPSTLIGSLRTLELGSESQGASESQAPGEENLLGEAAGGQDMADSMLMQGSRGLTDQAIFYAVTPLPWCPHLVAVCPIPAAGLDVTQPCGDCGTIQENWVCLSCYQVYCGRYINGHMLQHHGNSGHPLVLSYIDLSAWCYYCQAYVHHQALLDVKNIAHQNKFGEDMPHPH
# Chain of UniProt Q53GQ0 (Q53GQ0 whole entry, looked up): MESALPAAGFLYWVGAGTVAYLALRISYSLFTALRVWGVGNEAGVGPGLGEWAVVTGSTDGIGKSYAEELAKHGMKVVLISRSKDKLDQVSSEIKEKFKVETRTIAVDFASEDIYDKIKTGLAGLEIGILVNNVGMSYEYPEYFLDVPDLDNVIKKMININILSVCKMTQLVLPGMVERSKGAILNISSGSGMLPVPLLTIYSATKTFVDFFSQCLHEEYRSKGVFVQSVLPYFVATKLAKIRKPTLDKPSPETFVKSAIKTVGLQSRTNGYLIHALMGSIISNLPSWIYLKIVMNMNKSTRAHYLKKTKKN
# Chain of UniProt P52272 (P52272 whole entry, looked up): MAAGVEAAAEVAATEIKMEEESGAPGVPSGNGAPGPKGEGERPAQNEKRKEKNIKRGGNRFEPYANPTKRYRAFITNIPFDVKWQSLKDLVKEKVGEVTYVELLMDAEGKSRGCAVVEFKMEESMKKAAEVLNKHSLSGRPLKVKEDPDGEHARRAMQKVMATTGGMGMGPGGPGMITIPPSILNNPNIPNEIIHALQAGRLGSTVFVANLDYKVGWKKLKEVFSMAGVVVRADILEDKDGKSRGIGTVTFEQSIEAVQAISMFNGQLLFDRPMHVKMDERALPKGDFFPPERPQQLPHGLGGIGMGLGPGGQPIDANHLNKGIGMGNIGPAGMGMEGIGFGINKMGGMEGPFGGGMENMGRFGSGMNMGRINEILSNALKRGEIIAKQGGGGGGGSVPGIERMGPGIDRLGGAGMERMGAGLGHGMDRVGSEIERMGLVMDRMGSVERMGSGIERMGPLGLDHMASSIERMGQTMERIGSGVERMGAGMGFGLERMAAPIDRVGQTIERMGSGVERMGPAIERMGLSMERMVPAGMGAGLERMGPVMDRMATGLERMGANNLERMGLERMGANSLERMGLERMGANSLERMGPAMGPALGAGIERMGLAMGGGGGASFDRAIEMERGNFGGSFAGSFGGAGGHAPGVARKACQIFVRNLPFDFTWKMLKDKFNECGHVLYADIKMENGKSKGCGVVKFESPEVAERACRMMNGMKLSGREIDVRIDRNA
# Chain of UniProt P09429 (P09429 whole entry, looked up): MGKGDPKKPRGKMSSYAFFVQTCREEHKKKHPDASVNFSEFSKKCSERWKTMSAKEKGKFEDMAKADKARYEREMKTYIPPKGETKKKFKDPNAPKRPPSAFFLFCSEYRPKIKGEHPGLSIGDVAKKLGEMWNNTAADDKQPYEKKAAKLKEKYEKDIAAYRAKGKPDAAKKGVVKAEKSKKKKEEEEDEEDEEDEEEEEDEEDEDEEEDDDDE
# Chain of UniProt P17096 (P17096 whole entry, looked up): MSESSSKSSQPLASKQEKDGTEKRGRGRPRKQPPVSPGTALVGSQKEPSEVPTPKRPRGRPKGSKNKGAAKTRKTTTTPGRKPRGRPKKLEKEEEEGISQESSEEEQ
Target,log2 fold change (erlotinib),log2 fold change [1],log2 fold change [2],log2 fold change [3],log2 fold change [4],log2 fold change [5],log2 fold change [6],log2 fold change [7],log2 fold change [8],log2 fold change (IRAK-1-4 Inhibitor I)
GSTP1 (UniProt P09211),-0.008,0.035,-0.024,0.036,0.08,-0.002,0.007,-0.022,-0.022,0
HAUS4 (UniProt Q9H6D7),0.012,-0.029,-0.036,0.064,-0.003,0.015,-0.015,-0.025,-0.007,-0.016
GTF3C5 isoform 3 (UniProt Q9Y5Q8),-0.002,-0.042,-0.01,0.007,-0.024,-0.019,-0.03,0.072,0.019,-0.015
GNL3 (UniProt Q9BVP2),0.004,-0.072,0.002,0.009,-0.062,0.015,-0.011,0.021,0.014,0.033
GOLPH3 (UniProt Q9H4A6),0.022,-0.041,-0.075,0.017,0.012,0.004,0.019,-0.008,-0.02,0.035
IARS (UniProt P41252),0.022,0.061,-0.011,0.013,0.02,0.006,-0.035,0.006,0.01,-0.006
HNRNPDL (UniProt O14979),-0.013,0.026,0.009,-0.008,0.024,0.038,0.008,0.006,0.014,-0.008
HNRNPD isoform 3 (UniProt Q14103),-0.056,-0.133,-0.1,-0.181,-0.036,-0.11,0.021,0.108,-0.043,-0.057
HAUS7 isoform 2 (UniProt Q99871),0.104,0.106,0.028,-0.005,0,0.048,-0.006,-0.011,0.164,-0.028
GIT1 (UniProt Q9Y2X7),-0.003,0.011,-0.039,0.054,-0.014,-0.014,-0.009,0,-0.011,0.017
HMGCS1 (UniProt Q01581),-0.003,-0.035,0.006,-0.001,-0.005,0.014,0.004,0.003,0.012,-0.009
HNRNPM (UniProt P52272),-0.015,-0.046,0.004,-0.022,0.051,-0.036,-0.039,-0.022,-0.003,0.005
HMGB1 (UniProt P09429),-0.024,-0.017,-0.021,-0.03,-0.001,0.035,0.007,0.012,0.001,-0.015
KHDRBS1 (UniProt Q07666),-0.013,0.001,-0.035,0.009,-0.038,0.006,-0.016,0.026,0.037,-0.013
HMGA1 (UniProt P17096),-0.037,-0.053,-0.001,-0.026,-0.053,-0.007,0.026,0.036,0.013,-0.022
HK2 (UniProt P52789),0.013,0.007,-0.045,0.019,-0.01,0.026,-0.027,-0.016,0.004,-0.002
INTS3 (UniProt Q68E01),0.015,0.035,0.021,-0.002,-0.008,-0.043,-0.005,0.026,-0.083,0.016
GLB1 (UniProt P16278),0.004,-0.027,0.004,0.039,-0.011,0.016,-0.086,-0.003,0.031,0.016
GSE1 (UniProt Q14687),0.012,-0.022,0.025,0.003,-0.001,-0.013,-0.048,-0.032,-0.018,-0.011
HDAC2 (UniProt Q92769),-0.02,0.021,-0.001,0.012,-0.013,-0.004,-0.009,-0.013,-0.001,-0.017
HAUS5 (UniProt O94927),0.046,0.021,-0.071,-0.015,-0.045,-0.009,0.113,0.031,-0.017,0.033
HSD17B12 (UniProt Q53GQ0),-0.018,-0.026,-0.03,-0.018,0.036,0.006,-0.006,-0.022,0.047,0.03
HADHB (UniProt P55084),-0.108,-0.039,0.367 (active),-0.036,-0.128,-0.029,0.011,-0.066,0.062,0.025
ISOC2 (UniProt Q96AB3),-0.018,0.003,0.001,-0.035,-0.006,-0.072,0.003,-0.007,-0.001,0.053
GMPS (UniProt P49915),0.014,-0.025,0.004,0.029,-0.013,-0.007,-0.009,-0.003,0.017,-0.004
GTF2I (UniProt P78347),-0.005,0.016,-0.02,0.018,0.008,-0.003,-0.034,-0.002,-0.031,-0.007
HNRNPH2 (UniProt P55795),-0.035,0.112,0.028,-0.047,0.02,0.038,-0.015,0.01,-0.013,0
GSTZ1 (UniProt G3V4T6),0.018,-0.034,0.032,-0.003,0.02,-0.043,0.026,0.017,0.064,0.016
HDAC6 (UniProt Q9UBN7),-0.025,-0.002,-0.025,-0.006,-0.014,-0.042,-0.034,-0.001,-0.023,0.008
INF2 (UniProt Q27J81),0.004,-0.014,-0.027,0.069,0.004,-0.024,-0.019,0.031,0.056,-0.011
